Active and inactive are the calls of the source.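 Rule for the calls: active = Her2 level under about 52% in both replicate screens, with viability over 70% of control (limit read from the data); inconclusive = Her2 under the limit in one screen only, or viability under 70%; inactive = Her2 level above the set limit.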
Tested on: not listed separately
Experiment: Her2 expression decrease, cell viability multiplex – SKBR3 breast tumor cells, AlphaScreen, ATP viability, primary screen (AID 461);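 for Her2 level: lower value means less Her2 protein in the cells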;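 for viability: percent of carrier control wells set as 100% viability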
Settings: SKBR3 Her2 protein level, 18-24 h, measured here: SKBR3 viability, ATP luminescence, at 10 µM

| SMILES | viability [%] |
| --- | --- |
| COc1ccc(N2CCN(Cc3nc4c(c(=O)n(C)c(=O)n4C)n3Cc3ccccc3C)CC2)cc1 | 92.5 |
| CN(C(=O)c1ccco1)c1nnc(C23CC4CC(CC(C4)C2)C3)s1 | 86 |
| CCCC(=O)C1=C(N(C)c2ccccc2)CC(C)(C)C(C(=O)OC)C1=O (stereo unspecified) | 95 |

Target: Receptor tyrosine-protein kinase erbB-2 (Homo sapiens) (UniProt P04626)
Sequence (P04626 whole entry, looked up): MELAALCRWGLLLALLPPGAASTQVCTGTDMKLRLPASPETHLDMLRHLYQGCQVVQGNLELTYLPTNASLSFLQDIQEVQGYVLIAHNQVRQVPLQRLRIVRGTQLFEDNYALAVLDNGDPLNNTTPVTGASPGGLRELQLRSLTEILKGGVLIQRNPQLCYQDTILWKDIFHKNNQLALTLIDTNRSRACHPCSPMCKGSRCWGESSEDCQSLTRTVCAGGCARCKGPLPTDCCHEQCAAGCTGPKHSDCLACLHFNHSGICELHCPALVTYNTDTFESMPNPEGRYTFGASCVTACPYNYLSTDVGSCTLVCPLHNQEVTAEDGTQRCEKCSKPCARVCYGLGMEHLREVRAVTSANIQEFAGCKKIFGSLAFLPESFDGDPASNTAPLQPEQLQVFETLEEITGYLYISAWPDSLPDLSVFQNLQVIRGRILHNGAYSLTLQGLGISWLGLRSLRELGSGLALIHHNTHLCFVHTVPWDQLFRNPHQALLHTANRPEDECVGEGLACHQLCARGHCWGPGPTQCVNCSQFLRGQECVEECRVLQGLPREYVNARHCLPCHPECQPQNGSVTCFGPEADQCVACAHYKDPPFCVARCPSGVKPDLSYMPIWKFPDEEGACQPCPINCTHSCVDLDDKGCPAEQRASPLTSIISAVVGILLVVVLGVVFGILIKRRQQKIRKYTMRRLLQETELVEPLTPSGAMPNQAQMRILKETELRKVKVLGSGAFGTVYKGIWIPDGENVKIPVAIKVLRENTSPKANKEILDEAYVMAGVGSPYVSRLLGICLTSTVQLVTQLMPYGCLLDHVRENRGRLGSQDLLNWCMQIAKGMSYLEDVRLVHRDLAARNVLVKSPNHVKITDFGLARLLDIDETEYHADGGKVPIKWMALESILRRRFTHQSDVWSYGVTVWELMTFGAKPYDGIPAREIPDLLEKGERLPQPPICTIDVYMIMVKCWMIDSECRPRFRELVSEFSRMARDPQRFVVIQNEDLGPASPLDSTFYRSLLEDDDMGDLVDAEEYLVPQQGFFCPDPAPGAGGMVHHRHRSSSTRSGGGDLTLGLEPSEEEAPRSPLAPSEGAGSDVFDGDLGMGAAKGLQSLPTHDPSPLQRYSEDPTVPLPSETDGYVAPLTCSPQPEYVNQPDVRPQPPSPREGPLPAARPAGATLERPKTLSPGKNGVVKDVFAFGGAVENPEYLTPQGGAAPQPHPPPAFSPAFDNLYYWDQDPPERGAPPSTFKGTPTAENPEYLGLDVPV
Experiment: as above
Settings: 18-24 h, at 10 µM, stronger effect = lower value

| SMILES | Her2 level |
| --- | --- |
| O=C(c1ccc2nc(N3CCCCC3)sc2c1)N1CCN(c2ccccn2)CC1 | 102% (inactive) |
| CC(C)CCNC(=O)Cn1c(NCCC(C)C)nc2c1c(=O)n(C)c(=O)n2C | 118% (inactive) |
| CC(=O)NC(C)c1nc2ccccc2n1C(C)C (stereo unspecified) | 106% (inactive) |
| NC(=O)CSc1cn(CCNC(=O)c2cccs2)c2ccccc12 | 92.5% (inactive) |
| Cc1cccc(C2CC(c3ccc(Cl)cc3)Nc3nc(N)nn32)c1 (stereo unspecified) | 113% (inactive) |
| CCOC(=O)CN1CC23C=CC(O2)C(C(=O)Nc2ccc(C(C)=O)cc2)C3C1=O (stereo unspecified) | 101% (inactive) |
| CCCSc1nnc(N2C(=O)CC(c3ccsc3)C3=C2CCCC3=O)s1 (stereo unspecified) | 100% (inactive) |
| O=C(CN1CCN(Cc2ccc(F)cc2Cl)C1=O)NCCCN1CCOCC1 | 104% (inactive) |
| CN(C)CCCN1C(=O)CSC1c1ccccc1 (stereo unspecified) | 99% (inactive) |
| COC(=O)Cn1c(=O)c2c(nc3n2CC(C)CN3c2ccc(C)c(C)c2)n(C)c1=O (stereo unspecified) | 89% (inactive) |
| CCCSC1=C(C#N)C(c2cc(OC)ccc2OC)CC(=O)N1 (stereo unspecified) | 92% (inactive) |
| O=C(Nc1ccc(CN2CCOCC2)cc1)c1cc2ccccn2n1 | 103% (inactive) |
| CCN(CC)CCn1c(=N)n(CCO)c2ccccc21 | 94% (inactive) |

Reference: PubChem BioAssay
